12-LOX inh: Primary qHTS assay for inhibitors of human arachidonate 12S-lipoxygenase (ALOX12): Round 2 | purified 12hLO, xylenol orange hydroperoxide absorbance | Potency, µM (titrated, usually from 108 µM), most hits filed as inhibitors | 580,000 compounds, 1.1% hits | AID 1671190, 2021
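Purified human 12hLO at 150 nM in 25 mM Hepes, 0.01% Triton X-100, pH 7.0, preincubated 15 min at room temperature with compound. Reaction started with 40 uM arachidonic acid, 30 min at room temperature. Hydroperoxide measured by Fe-xylenol orange, 573/405 nm absorbance ratio.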
Sfp inh: qHTS Assay for Inhibitors of Bacillus subtilis Sfp phosphopantetheinyl transferase (PPTase). 4'-phosphopantetheinyl transferase ffp (Bacillus subtilis), Q9F4F7. Biochemical Sfp PPTase activity, qHTS. Potency, µM, actives largely listed as inhibitors. 310,000 compounds, 3.5% hits;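 also: the enzyme is Sfp with the accession as filed and its product quenches rhodamine fluorescence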
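Buffer: 50 mM Hepes-Na pH 7.6, 10 mM MgCl2, 0.01% Nonidet P-40, 0.01% BSA. Enzyme 15 nM, pre-exposed to compound 15 min; substrates then added and fluorescence change tracked over 30 min.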
VDR inh: Inhibitors of the vitamin D receptor (VDR): qHTS | Vitamin D3 receptor (Homo sapiens), P11473 | VDR-SRC2-3 peptide fluorescence polarization, 2 h | Potency, µM, actives largely listed as inhibitors | 400,000 compounds, 0.93% hits | AID 504847, 2011
Target sequence (P11473 whole entry, looked up): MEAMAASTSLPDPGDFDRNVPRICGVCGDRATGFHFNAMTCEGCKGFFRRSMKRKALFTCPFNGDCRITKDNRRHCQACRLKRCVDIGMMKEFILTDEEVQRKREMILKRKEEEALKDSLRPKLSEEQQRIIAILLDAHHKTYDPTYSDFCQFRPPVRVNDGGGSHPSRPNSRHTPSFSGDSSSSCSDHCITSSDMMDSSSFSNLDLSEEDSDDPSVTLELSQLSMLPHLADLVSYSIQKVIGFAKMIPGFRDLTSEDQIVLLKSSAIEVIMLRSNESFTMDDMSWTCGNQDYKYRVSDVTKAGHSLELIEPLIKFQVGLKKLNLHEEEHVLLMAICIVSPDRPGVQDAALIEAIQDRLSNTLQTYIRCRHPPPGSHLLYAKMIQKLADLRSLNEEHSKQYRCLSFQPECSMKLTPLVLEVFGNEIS
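Signal is fluorescence polarization, reporting how far test compounds block the interaction of VDR with the SRC2-3 coregulator peptide after a 2 h room-temperature incubation.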
G9a block: qHTS Assay for Inhibitors of Histone Lysine Methyltransferase G9a | Histone-lysine N-methyltransferase EHMT2 (Homo sapiens), Q96KQ7 | G9a H3K9 monomethylation, AlphaScreen, 2 h | Potency, µM (highest dose often 102 µM), actives largely listed as inhibitors | 350,000 compounds, 8.8% hits; also: nearly all actives have a fitted effect of over 75% in size
Target sequence (Q96KQ7 913-1193 limits assumed): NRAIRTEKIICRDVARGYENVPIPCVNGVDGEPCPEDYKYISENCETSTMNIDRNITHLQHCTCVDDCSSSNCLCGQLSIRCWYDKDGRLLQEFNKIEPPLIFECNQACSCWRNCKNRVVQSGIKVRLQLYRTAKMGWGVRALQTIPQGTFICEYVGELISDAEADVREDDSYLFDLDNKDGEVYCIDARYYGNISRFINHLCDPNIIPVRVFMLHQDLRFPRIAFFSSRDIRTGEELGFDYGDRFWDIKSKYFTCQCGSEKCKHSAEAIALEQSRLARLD
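Chemiluminescent proximity detection of H3K9 monomethylation, read after 10 min bead incubation in the dark. Reaction: 20 nM G9a, 500 nM biotin-H3K9 peptide, 20 uM SAM cofactor, 2 h, room temperature, following 15 min enzyme-compound preincubation.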
GRP78 ERSR act: qHTS for Inducers of the Endoplasmic Reticulum Stress Response (ERSR) in Human Glioma: qHTS | U87-MG GRP78 promoter luciferase reporter, 16 h | Potency, µM, hits mostly activators | 420,000 compounds, 0.02% hits; also: series mostly up to about 76 µM; nearly all actives have a fitted effect of over 35% in size
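ERSR induction read as luciferase luminescence (Bright-Glo, 10 min at room temperature) in stably transfected human U87-MG glioma cells exposed to compounds for 16 h, using GRP78 as sensor.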
A number is an active result; . = inactive; ? = inconclusive; / = not tested or not shown; [ ] = dose if it differs, or a comment. Shown is part of a subset that was picked to be rich in hits. Calls follow the shape of the dose curve; as a rule, active = well fitted curve in the direction sought with a large enough effect; inconclusive = small, poorly fitted or top-dose-only effect, or another doubt; inactive = no such curve, though single readings can be large; an effect the other way counts as inactive or inconclusive.

SMILES | 12-LOX inh | Sfp inh | VDR inh | G9a block | GRP78 ERSR act
C[C@H](CO)N1C[C@H](C)[C@@H](CN(C)C(=O)c2cnccn2)Oc2cc(C#CCC3CCCC3)ccc2S1(=O)=O | 35µM | / | / | / | .
CCOC(=O)c1sc(NC(=O)c2ccc(OC)cc2)nc1C | ? | . | . | .[12.7 µM] | .
COc1cc(Cl)c(C)cc1NC(=O)c1cc2c(=O)oc3ccccc3c2s1 | . | / | ? | . | .
CN(C)c1ccc(Nc2nc3ccccc3n3nnnc23)cc1 | ? | / | . | 3.2µM | .
COc1ccc(CNC[C@H]2Cn3c(-c4ccc(Cl)cc4)cnc3CO2)cc1 | 45µM | / | / | / | /
Nc1nc(=S)n(-c2ccccc2)[nH]1 | ? | 28.2µM | . | 10µM | .
CN(N)C(=S)Nc1ccc(Cl)cc1 | ? | . | . | 15.8µM | .
Cc1cc(C(=O)OCC(=O)N2c3ccccc3CC2C)c(C)o1 (stereo not drawn) | . | . | . | 11µM | .
O=C(c1n[nH]c(=O)c2ccccc12)N1CCN(S(=O)(=O)c2ccccc2)CC1 | . | / | / | / | /
COc1cccc(NC(=S)N2CCC(Cc3ccccc3)CC2)c1 | ? | . | . | / | .
O=C(NCC(c1ccccc1)c1ccccc1)c1cc2ccccc2[nH]1 | . | / | / | / | /
O=C(Nc1ccccc1)OCCN1CCN(Cc2ccccc2)CCC1=O | . | . | . | . | .
CCOc1cc(/C=C(\C#N)C(=O)C(C)(C)C)ccc1OCc1ccccc1Cl | . | / | / | / | /
O=C(NCc1ccco1)c1cccc(NS(=O)(=O)c2cccc(F)c2)c1 | . | . | . | . | .
COc1cc(-c2c(C(C)=O)c(C)nc3c2C(=O)c2ccccc2-3)cc(OC)c1OC | . | . | . | . | .
CC(C)c1nnc2ccc(N3CCCC(C(=O)O)C3)nn12 (stereo not drawn) | . | / | / | / | /
Oc1ccc(CNc2ccc(F)cc2)c2cccnc12 | ? | . | ? | 1.6µM | .
O=C(CSc1ncc(-c2ccc(F)cc2)o1)NC1CCCC1 | . | / | / | / | /
Cc1ccc(N=C2C(=O)Nc3ccc(C)c(Br)c32)cc1 | / | . | ? | 1.3µM | .
COc1ccc(N2CCN(c3oc(COc4ccccc4Cl)nc3C#N)CC2)cc1 | ? | . | . | 10µM | .
O=C(c1cc2ccccc2[nH]1)N1CCN(S(=O)(=O)c2cccs2)CC1 | . | / | / | / | /
CCCCC1OC2(C)OC(=N)C1(C#N)C(C#N)(C#N)C2c1ccccc1 (stereo not drawn) | ? | . | . | 45µM | .
FC(F)(F)c1ccccc1NC(=S)NN=C1CCCCCC1 | ? | . | . | 8.9µM | .
CC(O)(c1ccc(F)c(F)c1)c1nc(-c2csc3ccccc23)cs1 (stereo not drawn) | 45µM | / | / | / | .
COC(=O)C(C)Sc1nnc(Cc2cc(=O)[nH]c(=O)[nH]2)n1-c1cccc(OC)c1 (stereo not drawn) | ? | . | . | ? | .
SMILES | 12-LOX inh | Sfp inh | VDR inh | G9a block | GRP78 ERSR act
CCOC(=O)c1c(NC(=O)c2ccc(C)cc2)sc2c1CC(C)(C)NC2(C)C | / | . | / | . | /
O=C(O)/C=C/c1ccc(-c2cccc(C(F)(F)F)c2)o1 | . | . | . | 45µM | .
COCc1ccc2c(c1)c(OC(C)(C)C(=O)NCC1CC1)nn2Cc1ccccc1 | . | / | / | / | /
Cc1ccccc1OC(C)C(=O)Nc1ccc(S(=O)(=O)Nc2nccs2)cc1 (stereo not drawn) | . | . | . | 50.1µM | .
O=C(N=C(c1ccccc1)c1ccccc1)c1ccco1 | . | / | / | / | /
C=CCOc1ccc(/C=C/C(=O)N2CCCN(S(=O)(=O)c3c(C)noc3C)CC2)cc1 | . | / | . | 45µM | .
O=S(c1ccccc1O)S(=O)c1ccccc1O (stereo not drawn) | 2.24µM | / | 35.5µM | / | .
COc1ccc(/C=N/NC(=O)c2nn(-c3ccccc3)c(=O)c3c(N)scc23)cc1 | ? | 7.1µM | ? | 0.35µM | .
CCOC(=O)C1CCN([C@H]2CS(=O)(=O)C[C@@H]2S(=O)(=O)c2ccc(F)cc2)CC1 | . | / | / | / | /
O=C(O)COc1ccc(Br)cc1/C=C1/SC(=O)N(CC(=O)N2CCCC2)C1=O | . | . | ? | .[2.33 µM] | .
CCc1ccc(C(=O)N2CCC(C3CCNC3)CC2)cc1 (stereo not drawn) | . | / | / | / | /
CCOc1ncccc1C(=O)Nc1cc(S(=O)(=O)N(CC)CC)ccc1N1CCOCC1 | . | / | 79.4µM | / | .
CCOC(=O)N1CCN(C(=O)CSc2nnc(-c3cccc(OC)c3)o2)CC1 | . | . | ? | 50µM | .
CCN1C(=O)/C(=C2\C=Cc3cc(C)ccc3N2CC)OC1=S | . | . | . | ? | .
CSCCC(C(=O)NCc1cccs1)N1C(=O)c2ccccc2C1=O (stereo not drawn) | . | . | . | . | .
CC1CN(S(=O)(=O)c2cccc(C(=O)OCC(=O)Nc3ccc4c(c3)OCO4)c2)CC(C)O1 (stereo not drawn) | . | . | . | 50µM | .
COc1ccc(NS(=O)(=O)c2ccc3[nH]c4c(c3c2)CCCC4)cc1OC | ? | / | . | 11.2µM | .
CCCn1c(NCc2ccco2)nc2ccccc21 | . | . | . | . | .
CCC1CCc2sc(-c3nnc(SCC(=O)NC(C)(C)C)n3C)cc2C1 (stereo not drawn) | . | / | / | / | /
Cc1cc(C)cc(Nc2cc(C)nc3ncnn23)c1 | . | / | / | / | .
C1CCC(n2nnnc2CN2CCCC2)CC1 | . | . | . | . | .
CCN(CC)c1ccc(-c2nnc(SC(C)C(=O)NC3CCCCCC3)o2)cc1 (stereo not drawn) | . | / | / | / | /
COc1ccc(S(=O)(=O)Nc2ccc3c(c2)CCC3)cc1 | ? | . | 45µM | . | .
COCCn1c(CCc2ccccc2)n[nH]c1=S | . | . | . | . | .
NC(=O)C[C@H]1NC(=O)[C@H](CCC(=O)O)NC(=O)c2cc([N+](=O)[O-])cc(I)c2NCCC[C@@H](C(N)=O)NC1=O | . | . | . | 45µM | .
O=Cc1cc(Cl)ccc1OC(=O)/C=C/c1ccc(F)cc1 | . | / | / | / | /
COc1cc(CN2CCC(C(=O)N3CCN(c4ccccc4F)CC3)CC2)ccc1O | . | . | . | 14µM | .
CCc1c(C(=O)NNC(=S)Nc2ccc(S(=O)(=O)Nc3ncccn3)cc2)csc1C | . | . | . | 20µM | .
O=S1(=O)N=C(N/N=C/c2ccc(Br)o2)c2ccccc21 | . | . | . | 40µM | .
CCOC(=O)c1c(CSc2ccccc2)n(C)c2ccc(O)c(CN3CCN(C)CC3)c12 | ? | . | . | / | .

Compound activity (PubChem BioAssay)
